Bioassay records (PubChem)
GAA inh – inhibitors of human lysosomal alpha-glucosidase. P10253. purified human GAA, 4-MU-alpha-glucoside fluorescence. Potency, µM (titrated, usually from 76.9 µM), without a hit: at the top dose activity change, negative = inhibition, usual class: inhibitors. 0.005% of 200,000 active;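 note: plate controls were uninhibited enzyme wells for no effect and no-enzyme background for full effect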
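AC50 values come from Hill fits of compound titrations (up to 77 uM) against 4 nM human enzyme. Substrate 4-methylumbelliferyl-alpha-D-pyranoside at 400 uM, pH 5.0 citrate buffer, 20 min room temperature; fluorescence Ex 365/Em 440 after alkaline stop.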
LMNA splice mod – modulators of lamin A splicing | HeLa LMNA splicing GFP/RFP minigene ratio, 48 h | 0.01% of 200,000 active | Potency, µM (highest dose often 46.1 µM), for inactives: top-dose ratio change, negative = inhibition, hits mostly inhibitors; active = well fitted inhibition curve with a large enough effect in the signal ratio, with a control signal flat, not every such curve was filed as active; inconclusive = small, poorly fitted or top-dose-only effect, or effect the other way, or a change in a side signal; the % refers to the signal ratio
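S3 HeLa cells stably expressing lamin A-EGFP splicing minigene plus DsRed2, 600 cells/well, 48 h compound exposure at 37C. Laser-scanning cytometry; analysed as GFP (500-530 nm)/RFP (575-640 nm) total intensity ratio; 0.5% DMSO vehicle.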
aGlu spleen mod – inhibitors or activators of human alpha-glucosidase in spleen homogenate; 0.006% of 240,000 active; human spleen homogenate, 4-MU-alpha-glucoside fluorescence; Potency, µM (top dose mostly 79.9 µM), without a hit: at the highest dose activity change, negative = inhibition, most hits filed as inhibitors;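 note: 0% = enzyme with vehicle and -100% = no enzyme basal signal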
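Enzyme source: human spleen homogenate, 1 ug/well. Buffer 50 mM citric acid/K phosphate pH 5.0, 0.01% Tween-20. 4-MU-alpha-glucoside 1 mM; 37 C x 40 min; NaOH/glycine stop; fluorescence.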
GAA glycogen – inhibitors or activators of human alpha-glucosidase glycogen cleavage; 0.38% of 300,000 active; recombinant GAA, glycogen substrate, Amplex Red glucose oxidase fluorescence; Potency, µM (titrated, usually from 76.4 µM), without a hit: top-dose activity change, negative = inhibition, actives largely listed as inhibitors; P10253;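 note: 0% = full enzyme reaction and -100% = no-enzyme basal signal; the screen sought inhibitors and activators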
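qHTS, 1536-well; enzyme 4 nM final; cpd up to 77 uM; substrate bovine liver glycogen 30 ug; 50 mM citrate/phosphate pH 5.0, 0.01% Tween-20; 37 C, 40 min; Amplex Red detection 45 min RT; Hill fit → AC50.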
N370S GC – inhibits or activates N370S mutant glucocerebrosidase; 0.092% of 330,000 active; AID 2101; Potency, µM (highest dose often 59.4 µM), without a hit: top-dose activity change, negative = inhibition, hits mostly inhibitors; N370S GC spleen homogenate, 4MU-glucoside fluorescence;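 note: 0% = full enzyme activity and -100% = no enzyme basal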
* hit, by the source's call; u = inconclusive; x = no result shown; ! = not confirmed by another sample; [ ] = remark or other dose. Only some compounds are listed: those with a hit (about 0.42% of all), similar ones and a draw of the others. Unless noted, calls come from the whole dose curve; as a rule, active = well fitted curve in the direction sought with a large enough effect; inconclusive = small, poorly fitted or top-dose-only effect, or another doubt; inactive = no such curve, though single readings can be large; an effect the other way counts as inactive or inconclusive. Unless noted, % is set by controls: 0 for no effect and ±100 for the full control effect; potency is the fitted concentration of half-maximal effect.

SMILES | GAA inh | LMNA splice mod | aGlu spleen mod | GAA glycogen | N370S GC
Cc1oc2c(O)c(O)ccc2c(=O)c1-c1ccc(Cl)cc1 | x | x | x | 7.1µM* | -9%
COc1cc(NC(=O)CN(c2cc(C)cc(C)c2)S(=O)(=O)c2c(C)[nH]c(=O)[nH]c2=O)cc(OC)c1 | x | x | x | -7%[76.3 µM] | u
Cc1ccc(NCc2n[nH]c(=S)n2-c2cccc(Cl)c2)cc1 | 1% | x | -3% | u | 22%
COc1ccc(OC)c(C2=Nn3c(nnc3-c3ccccc3O)SC2)c1 | x | x | 10% | x | 0%
C(=N\Nc1nc2ccccc2[nH]1)/c1c[nH]c2ccccc12 | -2% | u | -1% | 22µM* | -10%
COc1ccc(Nc2nc(-c3cccs3)nc3ccccc23)cc1 | -11% | u | -8% | -9% | 1.1µM*
Cc1ccc2c(=O)c3cccc(CC(=O)O)c3oc2c1C | x | x | 2% | x | -3%
CCCCn1c(C)cc2cc(O)ccc21 | 1% | -4% | -5% | 32µM* | -2%
CC[C@H](NC(=O)[C@H](CCC(=O)O)NC(=O)[C@H](CCC(=O)O)NC(=O)[C@H](CC(=O)O[S+](=O)([O-])c1cccc2c(NCCN)cccc12)NC(=O)[C@H](CCC(=O)O)NC(=O)[C@H](CC(=O)O)NC(C)=O)C(=O)ON[C@@H](C)C(=O)N[C@@H](CO)C(=O)N[C@@H](CCCCNC(=O)c1ccc(N=Nc2ccc(N(C)C)cc2)cc1)C(N)=O | x | x | 0% | x | -2%
COc1ccc(C)cc1NC(=O)c1ccc(=O)n(Cc2ccccc2)c1 | x | 16%[46 µM] | x | x | x
CCc1nnc(N/N=C/c2cc(C)c(C)cc2C)n1N | x | x | x | 8.9µM* | -4%
NCCc1cnc[nH]1 | -4%[15.4 µM] | 0.89µM*! | 0% | -5% | 12%
C=CCn1c(SCC(=O)NC2CCCC2)nc2scc(-c3ccco3)c2c1=O | -7% | 15% | -7% | 2% | 13µM*
COc1ccc(-c2nnc3n2N=C(c2cc(OC)ccc2OC)CS3)c(OC)c1 | x | x | 10% | x | -1%
CCCC[C@@H](C=O)NC(=O)[C@H](CC(C)C)NC(=O)OCc1ccccc1 | x | x | -3% | x | -6%
O=C1Cc2cc(S(=O)(=O)N3CCN(c4ccc(C(F)(F)F)cc4)CC3)ccc2N1 | x | x | x | -25%[76.3 µM] | x
Cc1cc(O)cc(O)c1C(=O)OC1(C)C(=O)C=C2C=C(/C=C/CO)OC=C2C1=O (centres undefined) | x | x | -10% | x | -5%
CCOC(=O)N1CCN(c2ccccc2O)CC1 | -5% | 5% | -5% | 11µM* | -1%
CCCNS(=O)(=O)c1ccc2nc(NC(=O)c3ccc(F)cc3)sc2c1 | x | -7%[46 µM] | x | x | x
CCOc1cc(-c2nc3ccccn3c2NCC2CCCO2)ccc1O (centres undefined) | 2% | -15% | -19% | 25µM* | 3%
Cc1nc(Nc2ccc(O)cc2)c2c3c(sc2n1)CCCC3 | -9% | x | 8% | 14µM* | 11µM*
CCCCN(CC)CCCNC(=O)Nc1sc2nc3n(c(=O)c2c1C)CCC(C)CC3 (centres undefined) | x | x | x | 10µM* | x
CCn1c(SCC(=O)c2ccc(O)c(O)c2)nnc1-c1ccc(C)cc1 | -5% | u | -4% | 12µM* | -17%
CCOC(=O)CNc1c(-c2ccc(F)cc2)nc2cnccn12 | 8% | -4% | -10% | 12µM* | 8%
CCCCCC1(C)NC(=S)N(c2ccccc2)N1 (centres undefined) | -4% | x | -2% | 35µM* | -5%
SMILES | GAA inh | LMNA splice mod | aGlu spleen mod | GAA glycogen | N370S GC
Cc1ccc([N+](=O)[O-])cc1N/C=C/C(=O)c1ccco1 | -14% | u | 2% | 1% | -7%
c1csc(-c2nc3ccccn3c2Nc2ccc3c(c2)OCCO3)c1 | x | x | x | 13µM* | x
c1ccc(-c2nn[nH]n2)c(Nc2cccc3c2CCCC3)c1 | x | x | -4% | x | 0%
Cc1c(Cl)cccc1N1C(=O)CC(N(O)c2ccccc2)C1=O (centres undefined) | -11% | -2% | -4% | 20µM* | -1%
CC1(C)Cc2c(c(-c3ccccc3)nc3[nH][nH]c(=O)c23)CO1 | -2% | -12% | -5% | 5µM* | 1%
CCOC(=O)CNc1c(-c2ccc(OC)cc2)nc2ccc(Cl)cn12 | 2% | -1% | -2% | u | u
COc1ccc(C2C=C3CNS(=O)(=O)C3CC2OC(=O)c2ccc(C(F)(F)F)cc2)cc1 (centres undefined) | x | x | -4% | x | -6%
Cc1c(NC(C)c2cc(Cl)ccc2O)c(=O)n(-c2ccccc2)n1C (centres undefined) | -7% | 10% | 1% | 11µM* | 0%[12.8 µM]
Cc1ccc(Cl)cc1N | x | x | -5% | x | 1%
CCNC(=S)N/N=C(\C)c1ccc2ccccc2c1OC(F)F | 3% | x | 4% | 50µM* | -13%
COC(=O)[C@@H](N)Cc1ccc(O)c(O)c1 | x | u | 2% | x | -2%
CC(C)CNC(=O)NC1(C(F)(F)F)Oc2ccccc2O1 | -3% | 14%[9.22 µM] | 3% | -18% | -11%
O=c1c2nc(Br)n([C@@H]3O[C@@H]4CO[P@@](O)(=S)O[C@H]4[C@H]3O)c2nc2[nH]c(-c3ccccc3)cn12 | x | x | 1% | x | -2%
CC(C)N=C(N)/N=C(\N)Nc1ccc(Cl)cc1 | x | u | 4%[29.1 µM] | x | -18%[21.6 µM]
CC(=O)Oc1ccc2c(=O)c(Oc3ccccc3)c(C)oc2c1OC(C)=O | -1% | u | -9% | 3.5µM* | 7%
c1cc(C(c2nnnn2C2CCCC2)N2CCOCC2)ccn1 (centres undefined) | 2% | 1% | -2% | -4% | -1%
Cc1ccc(S(=O)(=O)N2CCN(CC(=O)N/N=C\c3ccc(O)c(O)c3)CC2)cc1 | x | x | u | 6.3µM* | -20%
C[C@H](NC(=O)[C@@H](Cc1c[nH]c2ccccc12)NC(=O)[C@@H](N)Cc1cnc[nH]1)C(=O)N[C@@H](Cc1c[nH]c2ccccc12)C(=O)N[C@H](Cc1ccccc1)C(=O)N[C@@H](CCCCN)C(N)=O | x | x | 3% | x | 0%
O=c1ccc2ccc(O)cc2o1 | x | -6% | u | x | u
Cc1oc2c(O)c(O)ccc2c(=O)c1-c1cnn(-c2ccccc2)c1 | -15% | 15% | -13% | 5.6µM* | 7%
CC(=O)/C=C(\C)Nc1ccccc1O | x | x | -12% | 25µM* | -21%
O=C(N/N=C/C1CC=CCC1)c1ccccc1O (centres undefined) | -10% | 9% | -7% | 32µM* | 0%
O=C(Nc1ccccc1O)c1ccccc1O | 5% | u | 0% | u | -11%
Clc1cccc(-c2ccc3ncnc(NCc4ccc5c(c4)OCO5)c3c2)c1 | x | x | x | x | -10%
Cc1c(N/C=C/C(=O)c2ccc(Cl)cc2)c(=O)n(-c2ccccc2)n1C | -3% | 17% | -11% | 14µM* | 18%
Cc1cc(O)ccc1Nc1nc(-c2cccs2)cs1 | 3% | -13%[46 µM] | -2% | 32µM* | -10%
CC(C)C(=O)SCCCCCCC(=O)Nc1nc(-c2ccccc2)cs1 | x | x | -6% | x | -12%
CCc1cc(-c2n[nH]c(C)c2-c2nc3ccccc3n2C)c(O)cc1O | u | u | -6% | u | -21%
